Laboratory results taken from PubChem BioAssay (EPA / NIEHS).
Values joined by “and” are separate entries in the source; they are usually repeats but may differ in a detail not shown here. Equal values may be shown once. The source holds several records for some structures; these can differ, active in one and inactive in another. Active and inactive are the calls of the source. Rule for the calls: active = hit-call score of the fitted dose curve at least 0.9, where 1 is the maximum; inactive = score below 0.9.

Assays:
[1] = read-out: Human Leukocyte Antigen - DR isotype (HLADR), HLA-DRA (gene 3122); test: BSK_BE3C_HLADR: BioMAP Diversity Plus: BE3C Assay for Human Leukocyte Antigen - DR isotype (HLADR) Biomarker Activity (AID 2283032); settings: primary human bronchial epithelial cells; actives raise or lower the signal
In short: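 Human primary bronchial epithelial cells (BE3C system) exposed to compound for 24 hours; cell-surface HLA-DR measured by ELISA, fitted bidirectionally relative to DMSO. Total protein by SRB in parallel cultures tracked cytotoxicity.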

[2] = read-out: Vascular cell adhesion molecule 1 (VCAM1), VCAM1 (gene 7412); test: BSK_4H_VCAM1: BioMAP Diversity Plus: 4H Assay for Vascular cell adhesion molecule 1 (VCAM1) Biomarker Activity (AID 2283033); settings: primary human endothelial cells (HUVEC); actives raise or lower the signal
In short: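 Primary human umbilical vein endothelial cells, 4H stimulation system, treated for 24 h; cell-surface VCAM-1 quantified by ELISA. Bidirectional fitting against DMSO; cytotoxicity tracked by SRB total-protein staining in parallel cultures.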

[3] = read-out: Interferon-gamma inducible Protein 10 (IP10), CXCL10 (gene 3627); test: BSK_BE3C_IP10: BioMAP Diversity Plus: BE3C Assay for Interferon-gamma inducible Protein 10 (IP10) Biomarker Activity (AID 2283034); settings: primary human bronchial epithelial cells; actives raise or lower the signal
In short: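 Primary human bronchial epithelial cells, with IP-10 measured by ELISA 24 hours after chemical dosing. Bidirectional fit against DMSO; cytotoxicity checked by SRB total protein staining in parallel cultures.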

[4] = read-out: Monokine induced gamma interferon (MIG), CXCL9 (gene 4283); test: BSK_BE3C_MIG: BioMAP Diversity Plus: BE3C Assay for Monokine induced gamma interferon (MIG) Biomarker Activity (AID 2283035); settings: primary human bronchial epithelial cells; actives raise or lower the signal;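 note: MIG protein measured by ELISA in BE3C cultures after 24 h of dosing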
In short: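 ELISA read-out of MIG in human lung bronchial epithelial primary cultures, 24 h post-dosing. Bidirectional curve fit vs DMSO baseline.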

[5] = read-out: Transforming growth factor beta 1 (TGFb1), TGFB1 (gene 7040); test: BSK_BE3C_TGFb1: BioMAP Diversity Plus: BE3C Assay for Transforming growth factor beta 1 (TGFb1) Biomarker Activity (AID 2283036); settings: primary human bronchial epithelial cells; actives raise or lower the signal
In short: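 Primary human bronchial epithelial cells dosed with chemical; TGF-b1 measured by ELISA 24 h after dosing. Bidirectional curve fitting against DMSO negative control; SRB total-protein staining in parallel cultures gauged cytotoxicity.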

[6] = read-out: Plasminogen activator inhibitor-1 (PAI1), SERPINE1 (gene 5054); test: BSK_BE3C_PAI1: BioMAP Diversity Plus: BE3C Assay for Plasminogen activator inhibitor-1 (PAI1) Biomarker Activity (AID 2283037); settings: primary human bronchial epithelial cells; actives raise or lower the signal
In short: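 Primary human bronchial epithelial cells (BE3C system) exposed 24 h; PAI-1 quantified by ELISA. Parallel sulforhodamine B staining of total protein flags cytotoxicity. Bidirectional fit versus DMSO.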

[7] = read-out: urokinase plasminogen activator (uPA), PLAU (gene 5328); test: BSK_BE3C_uPA: BioMAP Diversity Plus: BE3C Assay for urokinase plasminogen activator (uPA) Biomarker Activity (AID 2283038); settings: primary human bronchial epithelial cells; actives raise or lower the signal
In short: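 Bronchial epithelial cells (human, primary); chemical 24 h; uPA by ELISA; bidirectional fit vs DMSO. SRB (0.1%, after 10% TCA fixation, 560 nm) in parallel cultures for cytotoxicity.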

[8] = read-out: Urokinase-type plasminogen activator receptor (uPAR), PLAUR (gene 5329); test: BSK_BE3C_uPAR: BioMAP Diversity Plus: BE3C Assay for Urokinase-type plasminogen activator receptor (uPAR) Biomarker Activity (AID 2283039); settings: primary human bronchial epithelial cells; actives raise or lower the signal;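 note: uPAR protein level measured by ELISA on the cells; cells exposed to compound for one day before measurement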
In short: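 Primary human bronchial epithelial cells dosed for 24 h; uPAR quantified by ELISA with bidirectional fitting against DMSO. Overt cytotoxicity assessed in parallel cultures by SRB total-protein staining (0.1% SRB, 560 nm).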

[9] = read-out: Interleukin-6 (IL6), IL6 (gene 3569); test: BSK_CASM3C_IL6: BioMAP Diversity Plus: CASM3C Assay for Interleukin-6 (IL6) Biomarker Activity for (AID 2283040); settings: primary human coronary artery smooth muscle cells; actives raise or lower the signal
[10] = read-out: Tissue plasminogen activator (tPA), PLAT (gene 5327); test: BSK_BE3C_tPA: BioMAP Diversity Plus: BE3C Assay for Tissue plasminogen activator (tPA) Biomarker Activity (AID 2283041); settings: primary human bronchial epithelial cells; actives raise or lower the signal
In short: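 Primary human bronchial epithelial cells in the BE3C system, exposed to compound for 24 h. tPA was quantified by ELISA; DMSO served as baseline, with gain or loss of signal fitted. Cytotoxicity checked in parallel cultures by SRB total-protein staining.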

[11] = read-out: Interleukin-8 (IL8), CXCL8 (gene 3576); test: BSK_CASM3C_IL8: BioMAP Diversity Plus: CASM3C Assay for Interleukin-8 (IL8) Biomarker Activity (AID 2283042); settings: primary human coronary artery smooth muscle cells; actives raise or lower the signal;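 note: IL-8 protein level quantified by ELISA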
[12] = read-out: Human Leukocyte Antigen - DR isotype (HLADR), HLA-DRA (gene 3122); test: BSK_CASM3C_HLADR: BioMAP Diversity Plus: CASM3C Assay for Human Leukocyte Antigen - DR isotype (HLADR) Biomarker Activity (AID 2283043); settings: primary human coronary artery smooth muscle cells; actives raise or lower the signal;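 note: cell-surface HLA-DR protein level quantified by ELISA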
[13] = read-out: Macrophage colony-stimulating factor (MCSF), CSF1 (gene 1435); test: BSK_CASM3C_MCSF: BioMAP Diversity Plus: CASM3C Assay for Macrophage colony-stimulating factor (MCSF) Biomarker Activity (AID 2283044); settings: primary human coronary artery smooth muscle cells; actives raise or lower the signal;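 note: M-CSF protein amount quantified by ELISA after 24 h exposure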
[14] = read-out: Low-density lipoprotein receptor (LDLR), LDLR (gene 3949); test: BSK_CASM3C_LDLR: BioMAP Diversity Plus: CASM3C Assay for Low-density lipoprotein receptor (LDLR) Biomarker Activity (AID 2283045); settings: primary human coronary artery smooth muscle cells; actives raise or lower the signal;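 note: LDLR protein level on the cell surface quantified by ELISA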
[15] = read-out: Monocyte Chemoattractant Protein-1 (MCP1), CCL2 (gene 6347); test: BSK_CASM3C_MCP1: BioMAP Diversity Plus: CASM3C Assay for Monocyte Chemoattractant Protein-1 (MCP1) Biomarker Activity (AID 2283046); settings: primary human coronary artery smooth muscle cells; actives raise or lower the signal;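 note: MCP-1 level quantified by ELISA 24 h after dosing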
[16] = BSK_CASM3C_Proliferation: Cell Proliferation Assessment in the BioMAP Diversity Plus: CASM3C Assay (AID 2283047); settings: primary human coronary artery smooth muscle cells;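 note: sulforhodamine B total protein stain as relative cell number at 560 nm; sub-confluent cells exposed 48 h before staining; fitted both ways against DMSO so gain or loss of cell number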
[17] = read-out: Monokine induced gamma interferon (MIG), CXCL9 (gene 4283); test: BSK_CASM3C_MIG: BioMAP Diversity Plus: CASM3C Assay for Monokine induced gamma interferon (MIG) Biomarker Activity (AID 2283048); settings: primary human coronary artery smooth muscle cells; actives raise or lower the signal;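 note: MIG protein level measured by ELISA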
[18] = read-out: serum amyloid A (SAA), SAA1 (gene 6288); test: BSK_CASM3C_SAA: BioMAP Diversity Plus: CASM3C Assay for serum amyloid A (SAA) Biomarker Activity (AID 2283049); settings: primary human coronary artery smooth muscle cells; actives raise or lower the signal;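 note: SAA protein level quantified by ELISA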
[19] = BSK_CASM3C_SRB: Viability Assessment in the BioMAP Diversity Plus: CASM3C Assay (AID 2283050); settings: primary human coronary artery smooth muscle cells
[20] = read-out: Thrombomodulin, THBD (gene 7056); test: BSK_CASM3C_Thrombomodulin: BioMAP Diversity Plus: CASM3C Assay for Thrombomodulin Biomarker Activity (AID 2283051); settings: primary human coronary artery smooth muscle cells; actives raise or lower the signal;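 note: thrombomodulin protein level measured by ELISA 24 h after dosing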

Measured: AC50

CC(=O)S[C@@H]1CC2=CC(=O)CC[C@]2(C)[C@H]2CC[C@@]3(C)[C@@H](CC[C@@]34CCC(=O)O4)[C@H]12
active: [2] 34.3 µM | [3] 30.9 µM | [11] 23.6 µM | [12] 27.3 µM | [15] 20 µM | [16] 31.4 µM
inactive: [1] | [4] | [5] | [6] | [7] | [8] | [9] | [10] | [13] | [14] | [17] | [18] | [19] | [20]

S=C(S)NCCNC(=S)S.[Mn+2].[S-]C([S-])=NCCN=C([S-])[S-].[Zn+2]
inactive: [1] | [2] | [3] | [5] | [6] | [7] | [8] | [9] | [10] | [11] | [12] | [13] | [14] | [15] | [16] | [17] | [18] | [19] | [20]
active: [1] 8.2 µM and 10 µM | [2] 10 µM | [3] 15.2 µM | [7] 209 nM and 1.08 µM and 2.73 µM | [12] 10 µM | [13] 5.89 µM | [14] 10 µM and 5.32 µM | [16] 14.2 µM [middle of 4 runs]

CCCCCOC(=O)COc1cc(N2C(=O)C3=C(CCCC3)C2=O)c(F)cc1Cl
active: [13] 14.4 µM | [16] 12.6 µM | [17] 25.5 µM
inactive: [1] | [2] | [3] | [4] | [5] | [6] | [7] | [8] | [9] | [10] | [11] | [12] | [14] | [15] | [18] | [19] | [20]

C#C[C@]1(O)CC[C@H]2[C@@H]3CCC4=CC(=O)CC[C@@H]4[C@H]3CC[C@@]21CC
active: [18] 6.06 µM
inactive: [1] | [2] | [3] | [5] | [6] | [7] | [8] | [9] | [10] | [11] | [12] | [13] | [14] | [15] | [16] | [17] | [19] | [20]

O=C(c1ccc(O)cc1O)c1ccc(O)cc1O
active: [3] 30.5 µM | [6] 34.6 µM
inactive: [1] | [2] | [4] | [5] | [7] | [8] | [9] | [10] | [11] | [12] | [13] | [14] | [15] | [16] | [17] | [18] | [19] | [20]

COc1nc(C)nc(NC(=O)NS(=O)(=O)c2ccccc2OCCCl)n1
inactive: [1] | [2] | [3] | [4] | [5] | [6] | [7] | [8] | [9] | [10] | [11] | [12] | [13] | [14] | [16] | [17] | [18] | [19] | [20]
active: [15] 0.441 µM

CCNc1nc(N)nc(Cl)n1
active: [7] 10.9 µM | [18] 20 µM
inactive: [1] | [2] | [3] | [4] | [5] | [6] | [8] | [9] | [10] | [11] | [12] | [13] | [14] | [15] | [16] | [17] | [19] | [20]

CCCOC(=O)c1ccc(C(=O)OCCC)nc1
inactive: [1] | [2] | [3] | [4] | [5] | [6] | [7] | [8] | [9] | [10] | [11] | [12] | [13] | [14] | [15] | [16] | [17] | [18] | [19] | [20]

COc1c(Cl)ccc(Cl)c1C(=O)O
inactive: [1] | [2] | [3] | [4] | [5] | [6] | [7] | [8] | [9] | [10] | [11] | [12] | [13] | [14] | [15] | [16] | [17] | [18] | [19] | [20]

N[C@@H](Cc1cc(I)c(Oc2ccc(O)c(I)c2)c(I)c1)C(=O)O
active: [3] 21.3 µM | [6] 18.8 µM | [10] 16 µM
inactive: [1] | [2] | [5] | [7] | [8] | [9] | [11] | [12] | [13] | [14] | [15] | [16] | [17] | [18] | [19] | [20]

O=C(O)C1(C(=O)Nc2ccc(Cl)cc2Cl)CC1
inactive: [2] | [4] | [5] | [6] | [7] | [8] | [9] | [10] | [11] | [12] | [13] | [14] | [15] | [16] | [17] | [18] | [19] | [20]
active: [1] 10.7 µM | [3] 23.8 µM

O=C(c1ccccc1)C1CCCCC1
inactive: [1] | [2] | [3] | [4] | [5] | [6] | [7] | [8] | [9] | [11] | [12] | [13] | [14] | [15] | [16] | [17] | [18] | [19] | [20]
active: [10] 33.3 µM
